Structures are written as SMILES. Values joined by “and” are separate entries in the source; they are usually repeats but may differ in a detail not shown here. Equal values may be shown once. The whole screen tested about 420,000 compounds, of which about 64,000 (15%) were called active. Not shown: some 27% with an inconclusive outcome. Calls come from the whole dose curve; as a rule, active = well fitted inhibition curve with a large enough effect; inconclusive = small, poorly fitted or top-dose-only effect; inactive = flat fitted curve, though single readings scatter. Not all results are given here. Where a call stands in place of a potency, no number is given.
Potency is the fitted concentration of half-maximal effect.

The nature of the assay: qHTS for Inhibitors of human tyrosyl-DNA phosphodiesterase 1 (TDP1): qHTS in cells in absence of CPT. Note: nearly all actives have a fitted effect of over 55% in size. The conditions noted are these: DT40 Tdp1-/- hTDP1 cells, no CPT, ATP luminescence, 48 h; activity change, negative = growth inhibition: at 46.2 µM (top of the series). The gist of the method: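 No-CPT arm: Tdp1-/-;hTDP1 DT40 cells (400/well) plus compounds, incubated ≥48 hr at 37 °C. Readout CellTiter-Glo luminescence.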
Take `CC1CCCN(C(=O)CN2C(=O)c3ccccc3S2(=O)=O)C1` (stereo unspecified): the Potency entry was “inactive”.

As to `CC1(C)OC[C@@H](COC(=O)CCc2ccc(OC[C@@H](O)CNCCNC(=O)N3CCOCC3)cc2)O1`, the Potency result was “inactive”.

As for `CC(=O)CSc1nc(CCc2ccccc2)c(C#N)c(=O)[nH]1`, the Potency result is “inactive”.

Turning to `CCC(c1nnnn1Cc1ccco1)N(CCc1ccccc1)Cc1cc2ccc(OC)cc2[nH]c1=O` (stereo unspecified), the Potency is 29.1 µM (active).

`Brc1ccc(OCCn2ccnc2)cc1`: the Potency result was “inactive”.

Regarding `Cc1cc(C)cc(NC(=O)NC2CCCCCCC2)c1`, the Potency result is “inactive”.

For `CCOC(=O)c1ccccc1NC(=O)CSc1nc2c(sc(=S)n2CC)c(=O)[nH]1`, the Potency result was “inactive”.

As to `O=C(/C=C/c1ccco1)Nc1cccc(-c2nc3ccccc3[nH]2)c1`, the Potency was 23.1 µM (active).

For the compound `CCC1NC(=O)c2cccnc2-n2c1nc1ccc(C)cc1c2=O` (stereo unspecified), the Potency entry was “inactive”.

For `O=c1[nH]c(-c2ccccc2)c(-c2ccccc2)[nH]1`, the Potency entry was “inactive”.

In the case of `O=C(COC(=O)c1ncc(Cl)c(Cl)c1Cl)NCc1ccccc1`, the Potency entry was “inactive”.

For `COc1ccc(N2CCN(Cc3nc4c(c(=O)[nH]c(=O)n4C)n3Cc3ccc(Cl)cc3)CC2)cc1`, the Potency result is “inactive”.

For `Cc1cc(C)n(-c2ccc(Cl)c(C(=O)O)n2)n1`, the Potency result is “inactive”.

As to `Nc1[nH]c(C(=O)c2ccccc2)c(-c2ccc(Br)cc2)c1C(=O)NC1CC1`, the Potency result is “inactive”.

Regarding `CCOc1ccc(N/C(N)=N/c2nc(C)c(C)c(=O)[nH]2)cc1`, the Potency result was “inactive”.

Consider `COc1ccccc1-c1nnc(SCC(=O)Nc2ccccc2)o1`, for which the Potency result is “inactive”.

Turning to `O=C(O)C1CC=CCC1C(=O)Nc1ccccc1C(=O)N1CCN(c2ccccc2)CC1` (stereo unspecified), the Potency is 20.6 µM (active).

Consider `CCc1ccc(N(CC(=O)Nc2sc3c(c2C(=O)OC)CCCC3)S(C)(=O)=O)cc1`, for which the Potency is 23.1 µM (active).

On to `COc1ccc(C(=O)COC(=O)CN2C(=O)C3CC=CCC3C2=O)c(OC)c1` (stereo unspecified), for which the Potency result was “inactive”.

On to `CCCn1nnc(NC(=O)COc2ccc(CC)cc2)n1`, for which the Potency result was “inactive”.

Regarding `COC(=O)C1=NN(c2ccccc2)C2C(=O)N(c3ccccc3OC)C(=O)C12` (stereo unspecified), the Potency entry was “inactive”.

Regarding `COc1cccc(NC(=O)CCNS(=O)(=O)c2ccc3c(c2)oc(=O)n3C)c1`, the Potency entry is “inactive”.

As to `Cc1ccc(S(=O)(=O)NC[C@H]2O[C@@H](n3cnc4c(N)ncnc43)[C@H](O)[C@@H]2O)s1`, the Potency result was “inactive”.

Consider `COc1ccc(C(=O)NC(=O)CSc2nnc(-c3ccco3)n2-c2ccccc2)cc1`, for which the Potency result was “inactive”.

Turning to `CCOC(=O)/C(=C\c1ccc([N+](=O)[O-])cc1)C(=O)c1cc(C(C)=O)c(Nc2ccccc2)s1`, the Potency was 0.731 µM (active).

On to `O=c1[nH]c2ccccc2n2c(-c3ccccc3)nnc12`, for which the Potency was 18.4 µM (active) and 11.2 µM (active).

As for `Cc1noc(C)c1-c1nccc(N2CCOCC2)n1`, the Potency entry is “inactive”.

Consider `COc1ccc(CCN2CC(C(=O)NCCN3CCNC3=O)CCC2=O)cc1` (stereo unspecified), for which the Potency result was “inactive”.

With `CCN(CC)S(=O)(=O)c1cc(C(=O)Nc2ccccn2)ccc1C`, the Potency result is “inactive”.

Consider `CN(C)S(=O)(=O)c1ccc(N/C=C(\[N+](=O)[O-])S(=O)(=O)c2ccccc2)cc1`, for which the Potency result is “inactive”.

For the compound `O=C(CCC(=O)c1ccccc1)NCc1cccc(C(F)(F)F)c1`, the Potency entry was “inactive”.

The record behind these values is PubChem BioAssay AID686978 (National Center for Advancing Translational Sciences (NCATS), 2013).
